Assay outcomes (PubChem)
hcDAF12 agonist – H. contortus DAF-12 activation, primary screen; HEK293 hcDAF-12 lit1-tk-luc reporter, luminescence; 0% DMSO, 100% Δ7-dafachronic acid; activation, % at 6.8 µM; 370,000 compounds, 1.4% hits;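 active = activation above the mean of all tested compounds plus 3 SD, cut at about 5.5% in these data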;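 also: 100% = response to 3 µM Δ7-dafachronic acid high control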
hgDAF12 agonist – hgDAF-12 agonism, primary luciferase screen. HEK293 GAL4-hgDAF12 UAS-luciferase reporter, agonist luminescence; normalized to butyrate control. activation, % at 6.8 µM. 370,000 compounds, 1.8% hits. AID 687014;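 active = activation above a cutoff set at the mean of all screened compounds plus 3 SD, cut at about 10% in these data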;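 also: 0% = DMSO wells and 100% = sodium butyrate wells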
ssDAF-12 act – activates DAF-12 receptor from parasite S. stercoralis; 370,000 compounds, 1% hits; activation, % at 6.8 µM; HEK293 ssDAF-12/GRIP1 lit1-tk-luc reporter, luminescence; % of 3 µM dafachronic acid response;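 active = activation above the mean over all tested compounds plus 3 SD, cut at about 0.9% in these data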;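 also: 0% = DMSO-only wells and 100% = 3 µM delta7-dafachronic acid wells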
DAX1 inh-1 – inhibitors of human orphan nuclear receptor DAX1 (NR0B1); 340,000 compounds, 0.99% hits; inhibition, % at 6.75 µM; HEK293 Gal4-DAX1 luciferase reporter, luminescence;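 active = inhibition above the mean over all tested compounds plus 3 SD, cut at about 4.2% in these data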;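 also: 0% = DAX1-transfected cells with DMSO and 100% = empty-vector control cells with DMSO; inhibition shows as a rise in luminescence from relieved DAX1 repression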
Target sequence (P51843 207-470 limits assumed): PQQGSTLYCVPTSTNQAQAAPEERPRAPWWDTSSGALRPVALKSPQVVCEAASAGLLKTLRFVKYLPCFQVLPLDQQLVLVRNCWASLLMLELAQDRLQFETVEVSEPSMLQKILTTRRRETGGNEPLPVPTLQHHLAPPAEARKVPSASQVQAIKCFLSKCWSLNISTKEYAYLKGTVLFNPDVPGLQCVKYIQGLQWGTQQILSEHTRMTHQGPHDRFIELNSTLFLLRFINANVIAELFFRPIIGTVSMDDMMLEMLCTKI
DAX1 inh-2 – inhibitors of DAX1 repression of SF-1 activated StAR promoter; HEK293T StAR-luciferase reporter, SF-1/DAX-1 repression relief; inhibition, % at 6.8 µM; 370,000 compounds, 1.1% hits;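 active = inhibition above the mean over all tested compounds plus 3 SD, cut at about 3.6% in these data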;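 also: 0% = DAX-1 cells with DMSO and 100% = cells lacking DAX-1 with DMSO; higher inhibition means more luminescence from relief of DAX-1 repression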
Active calls of the source: *; nt = no result shown; ! = not active in a repeat. This is a sample that favours compounds with a hit; in the whole collection about 4.1% have one here.

SMILES | hcDAF12 agonist | hgDAF12 agonist | ssDAF-12 act | DAX1 inh-1 | DAX1 inh-2
Cc1ccc(S(=O)(=O)CC(=O)Nc2cccc(C)n2)cc1 | -1 | 0 | -1 | 2 | 0
COC(=O)[C@]12C[C@H](CC(=O)N3CCSCC3)C(=O)N(Cc3ccc4c(c3)OCO4)C1=C[C@H](C(C)C)O[C@@H]2C1CC1 | -2 | 2 | -1 | nt | 0
CCC(=O)Oc1ccc(-c2nc(-c3cccnc3)no2)cc1 | 2 | 11* | -1 | 2 | 1
CSc1nc(C)cc(Oc2ccc(=O)[nH]n2)n1 | 0 | -3 | -1 | 5.8* | 0
COc1cc2oc(=O)cc(CN3CCOCC3)c2cc1Cl | 3 | -1 | -1 | nt | -2
COc1ccc(CC(=O)NC2CCCCN(Cc3ccc(Cl)cc3)C2=O)cc1OC (configuration not stated) | -3 | -6 | -1 | nt | -2
CC(=O)N1CCN(C(=O)CCn2nnc3ccccc32)CC1 | 3 | 1 | -2 | nt | 0
CCc1noc(C)c1C(=O)NNC(=O)c1nn(C)c(=O)c2ccccc12 | 0 | 2 | -1 | 0 | -1
CS(=O)(=O)c1ccc(-c2cccc(NC(=O)c3ccc(Br)o3)c2)nn1 | -1 | -2 | 0 | -1 | -2
COc1ccccc1CCNC(=O)CSc1nc(=O)[nH]c2c1CCC2 | 0 | 2 | -1 | 0 | 0
c1ccc2cc(CCO[C@H]3CCCCO3)ncc2c1 | 2 | 6 | 0 | 1 | 2
O=C(c1cc2c(s1)-c1ccccc1OC2)N1CCN(c2ccccn2)CC1 | 0 | 1 | -1 | 5.4* | 0
CCOC(=O)c1cc2c(s1)-c1ccccc1CC2 | 6.4* | 5 | 1 | 2 | 2
C[N+]1(CCC(=O)c2ccccc2)CCCCC1 | -1 | -3 | 1.7* | 1 | 0
Cc1ccccc1-c1nc2sc3c(c2c(=O)n1N)CCCC3 | -2 | -2 | -1 | 4.5* | 0
COc1ccc(C(=O)NC(=S)N2CCCc3ccccc32)cc1OC | 0 | -4 | -1 | 0 | 0
Cc1cc(C)nc(Nc2n[nH]c(-c3ccccc3Br)n2)n1 | -1 | 0 | -2 | 1 | 0
COc1ccc(NC(=O)N(C)C[C@@H]2Oc3c(NC(=O)Nc4c(C)noc4C)cccc3C(=O)N([C@@H](C)CO)C[C@@H]2C)cc1 | 0 | 2 | -1 | 0 | 0
COc1ccc(C(=O)Nc2ccc3ccccc3c2)cc1OC | 2 | 12* | 0 | 2 | 2
CCOC(=O)c1cccc(-c2cc(C(C)=O)c3n(c2=O)CCC3)c1 | -1 | 0 | -1 | nt | 0
Fc1ccc(-n2c(-c3ccc4ccccc4n3)n[nH]c2=S)cc1 | 2 | 1 | 0 | 6.3* | 0
O=C(CCSCc1ccccc1)Nc1ccc2c(c1)OCCO2 | 1 | 7 | -1 | 1 | 1
CCc1ccc(C2c3[nH]c4ccccc4c3CCN2C(=O)c2cc[n+]([O-])cc2)cc1 (configuration not stated) | 1 | -2 | -1 | -2 | -1
C/C(=N\NC(=S)Nc1ccc(F)cc1)c1ccc2c(c1)OCCO2 | 4 | 4 | 0 | 2 | -1
Cc1cc(C)cc(NC(=O)c2cc3c(=O)n4ccccc4nc3s2)c1 | -2 | 1 | -1 | -2 | 0
SMILES | hcDAF12 agonist | hgDAF12 agonist | ssDAF-12 act | DAX1 inh-1 | DAX1 inh-2
O=C(COC(=O)c1c(F)cccc1Cl)NCC1CCCCC1 | 0 | 11* | -1 | 1 | 0
Cc1ccc(C(=O)C(C)OC(=O)CNS(=O)(=O)c2ccc(C)cc2)cc1 (configuration not stated) | 0 | -1 | -1 | 0 | 1
CCn1cc(Br)c(C(=O)Nc2ccc(Cl)cc2Cl)n1 | 1 | 1 | 1.0* | 0 | 0
CCCc1cc(=O)n2[nH]c(-c3ccc(Br)cc3)cc2n1 | 5.6* | 6 | 1.1* | 1 | 2
COC(=O)C1=C(C)NC(C)=C(C(=O)OC)C1c1ccc2ccccc2n1 | 1 | -1 | 0 | 0 | 0
CC(C)=C(C#N)c1nc2ccccc2s1 | 3 | 3 | 0 | 5.4* | 1
CCCC[C@H](CCCc1ccc(F)cc1)CCC(=O)N(c1ccccc1)c1ccccc1 | 0 | -2 | -1 | nt | 1
Cc1c(/C=N/NC(=O)c2ccc(Br)o2)cnn1C | 6.2* | 9 | 0 | nt | 1
CCOc1ccc(OCC)c(NC(=O)CSc2nnnn2CC)c1 | -2 | 0 | -1 | 4.3* | 0
CC(C)CC1C(=O)N(Cc2cn(CCC3OCCCO3)nn2)CCS(=O)(=O)N1Cc1ccc(-c2ccc(Cl)nc2)cc1 (configuration not stated) | -1 | 1 | -1 | 5.1* | -2
CC(=O)Nc1cc2c(cc1Cl)-c1ccc(F)cc1C2O (configuration not stated) | 4 | 4 | 1.5* | 1 | 2
CC(=O)OC1CCC2(C)C(CCC3C4CC=C(C(C)=O)C4(C)OC(=O)CC32)C1 (configuration not stated) | -4 | -18 | -2 | -4 | -3
Cn1cc(Br)c(C(=O)Nc2nccs2)n1 | 5.6* | 6 | 0 | 0 | 1
Cc1cccc(C2=NN(c3ccccc3)[C@@H](C(=O)N3CCOC3=O)[C@@H]2c2ccccc2)c1 | 1 | 1 | 0 | 0 | 3.7*
Cn1ccc(NC(=O)c2ccc([N+](=O)[O-])cc2)n1 | -2 | 1 | 0 | 7.0* | 1
COc1cc(OC)c(OC)cc1/C=C1\Oc2cc(OCC(=O)N3Cc4ccccc4C[C@H]3C(=O)O)ccc2C1=O | nt | nt | nt | 4.5* | nt
COC(=O)c1ccc(N=Nc2ccccc2)cc1 | 1 | 5 | -1 | 0 | 2
C#CCN1CC(N(C)CCOC(=O)CSc2ccccc2)CS1(=O)=O (configuration not stated) | -1 | 5 | -1 | nt | -1
C/C(=N\NC(=O)Cc1cccc2ccccc12)c1ccncc1 | -1 | -2 | -2 | -1 | -1
O=C(CSc1ccc2ccccc2n1)c1ccc2c(c1)OCO2 | 5 | 10 | 2.3* | 2 | 3
CC(C)(C)N(NC(=O)Nc1ccccc1)C(=O)c1ccccc1Cl | 0 | 0 | -1 | 6.3* | 0
OCCCNc1ncnc2c1ncn2[C@H]1CN(Cc2ccc3c(c2)OCO3)C[C@@H](CO)O1 | 6.3* | -1 | -1 | nt | 0
O=C(OCc1cn(Cc2cccc(Cl)c2)nn1)N1CCCC1 | -2 | 1 | -1 | nt | -1
O=C(O)CSc1nc2c(c(C(F)(F)F)n1)CCCC2 | 0 | 1 | -1 | 5.1*! | 0
O=C(Cn1nnc(-c2cccs2)n1)N1CCOCC1 | -1 | 0 | -2 | 3 | 0
